The record followed here is PubChem BioAssay.

Test [1] is described as follows: small molecules captured by biotinylated probe aFSTL3 – biochemical, small-molecule microarray, fluorescence 635/667, stem cell growth factor project, primary screen (AID 1064).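 Note: measures binding of the biotinylated anti-FSTL3 antibody to printed compounds.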 The settings on record: higher = more signal.
Test [2] is described as follows: binders from COS7 lysate, DM2A8 probe, primary screen, torsin A project, cell lysate, small-molecule microarray, fluorescence 635/667 (AID 1065). Particulars: higher = more signal, COS7 lysate expressing mutant human TOR1A.
Test [3] can be described thus: small molecules captured by biotinylated probe aFGF2 – biochemical, small-molecule microarray, fluorescence 635/667, stem cell growth factor project, primary screen (AID 1067).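 Note: measures binding of biotinylated aFGF2 protein to printed compounds on slides; z-score merges feature fluorescence and signal-to-noise across triplicate slides.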 The settings on record: higher = more signal.
A short description of test [4]: small molecules captured by biotinylated probe aFGF10 – biochemical, small-molecule microarray, fluorescence 635/667, stem cell growth factor project, primary screen (AID 1071).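 Note: score merges 667 nm spot intensity and signal to noise from triplicate slides.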 Particulars: higher = more signal.
For test [5], the target named is Neurogenic locus notch homolog protein 2 (Homo sapiens) (UniProt Q04721). The test can be described thus: small molecules binding Notch2 protein – biochemical, small-molecule microarray, 635 nm fluorescence, stem cell growth factors, primary screen (AID 1073). Particulars: higher = more signal.
In test [6] the target is Pro-neuregulin-1, membrane-bound isoform (Homo sapiens) (UniProt Q02297). The test can be described thus: small molecules binding neuregulin-1 protein – biochemical, small-molecule microarray, fluorescence 635/667, psychiatric disease protein project, primary screen (AID 1075).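 Note: score combines 667 nm spot fluorescence with signal to noise.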 Particulars: NRG1 binding, 635 nm fluorescence, higher = more signal.
Test [7] has as its system Neuregulin-1 EGF-like domain. The test can be described thus: small molecules binding NRG1 EGF domain – biochemical, small-molecule microarray, 635 nm fluorescence, primary screen (AID 1081).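 Note: binding of the protein to compounds printed on small-molecule microarray slides.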 Particulars: higher = more signal.
Test [8] can be described thus: FRG1 expression reporter modulators in myotubes – cell-based, C2C12 myotubes, firefly/Renilla luciferase, luminescence, FRG1 inhibition for FSHD, primary screen (AID 1084). The settings on record: FRG1 promoter luciferase, higher = more signal, called active from +8 up or from −8 down.
Test [9] in a line: small molecules captured by biotinylated probe aFST – biochemical, small-molecule microarray, fluorescence 635/667, stem cell growth factor project, primary screen (AID 1086).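 Note: score merges 667 nm fluorescence with signal-to-noise of each printed compound spot.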 Particulars: higher = more signal.
A short description of test [10]: binders of probe aHhip on microarray, primary screen, stem cell growth factor project, biochemical, small-molecule microarray, fluorescence 635/667 (AID 1087).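 Note: score merges spot fluorescence at 667nm with spot signal to noise ratio.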 The settings on record: higher = more signal.
Test [11] has as its system PRMT1 (protein arginine N-methyltransferase 1). The test can be described thus: small molecules binding arginine methyltransferase PRMT1 – biochemical, small-molecule microarray, 635 nm fluorescence, primary screen (AID 1088).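 Note: binding of Prmt1 protein to compounds spotted on small-molecule microarray slides.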 Particulars: higher = more signal.
Test [12] is described as follows: growth effects on S. cerevisiae YJM789 – YJM789 clinical isolate, OD600, 24 h, basal, primary screen (AID 1089).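 Note: growth of clinical yeast isolate S. cerevisiae YJM 789 seeded 1000 cells per well; test concentration not given here.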 Particulars: higher = more signal, called active from +8 up or from −8 down.
Test [13] in a line: S. pombe growth modifiers, basal conditions – strain 972, OD600, 24 h, no modulator, primary screen (AID 1090).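 Note: basal condition with compound alone and no growth modifier present; test concentration not given here.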 Particulars: S. pombe 972 growth, higher = more signal, called active from +8 up or from −8 down.
A short description of test [14]: budding yeast growth modifiers under rapamycin – strain BY4716, OD600, 96 h, primary screen (AID 1091). Note: test concentration not given here. The settings on record: S. cerevisiae BY4716 + rapamycin, higher = more signal, called active from +8 up or from −8 down.
The target of test [15] is Torsin-1A-interacting protein 2 (Homo sapiens) (UniProt Q8NFQ8). Kind of test: small molecules binding lysate-expressed LULL1 – cell lysate, human LULL1 lysate, 635/667 nm fluorescence, primary screen (AID 1092).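 Note: score merges per-feature 667 nm fluorescence with signal-to-noise.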 The settings on record: small-molecule microarray, hLULL1 lysate binding, 635 nm fluorescence; higher = more signal.
Test [16] can be described thus: optical density change of DRC41 E. coli – strain DRC41, OD650, 24 h, E. coli filamentation project, primary screen (AID 1093).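 Note: MC1000 strain lacking acrAB efflux and sulA so SOS filamentation is blocked; test concentration not given here.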 Particulars: E. coli DRC41 growth, higher = more signal, called active from +8 up or from −8 down.
Test [17] in a line: probe aLefty2 binding to arrayed compounds – biochemical, biotinylated probe, 635/667 nm fluorescence, primary screen (AID 1094).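 Note: score merges spot fluorescence near 667 nm with spot signal-to-noise ratio.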 The settings on record: small-molecule microarray, higher = more signal.
The test system of test [18] is Noggin (protein binding on small-molecule microarray). Kind of test: small molecules binding Noggin protein – biochemical, 635/667 nm fluorescence, primary screen (AID 1095).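 Note: score merges 667 nm feature fluorescence with signal to noise over triplicate slides.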 The settings on record: 635 nm fluorescence, higher = more signal.
The target in test [19] is Neurogenic locus notch homolog protein 3 (Homo sapiens) (UniProt Q9UM47). Kind of test: small molecules binding NOTCH3 protein – biochemical, 635/667 nm fluorescence, primary screen (AID 1096). The settings on record: small-molecule microarray, 635 nm fluorescence, higher = more signal.
Test [20] can be described thus: probe aEGFR binding to arrayed compounds – biochemical, biotinylated probe, 635/667 nm fluorescence, primary screen (AID 1097).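 Note: probe is a biotinylated anti-EGFR antibody binding compounds printed on slides; score combines fluorescence near 667 nm and signal to noise of each spot.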 Particulars: small-molecule microarray, higher = more signal.

The structures appear in SMILES notation. The source made the active and inactive calls.

Sequence of Neurogenic locus notch homolog protein 3 (Homo sapiens) (Q9UM47 whole entry, looked up): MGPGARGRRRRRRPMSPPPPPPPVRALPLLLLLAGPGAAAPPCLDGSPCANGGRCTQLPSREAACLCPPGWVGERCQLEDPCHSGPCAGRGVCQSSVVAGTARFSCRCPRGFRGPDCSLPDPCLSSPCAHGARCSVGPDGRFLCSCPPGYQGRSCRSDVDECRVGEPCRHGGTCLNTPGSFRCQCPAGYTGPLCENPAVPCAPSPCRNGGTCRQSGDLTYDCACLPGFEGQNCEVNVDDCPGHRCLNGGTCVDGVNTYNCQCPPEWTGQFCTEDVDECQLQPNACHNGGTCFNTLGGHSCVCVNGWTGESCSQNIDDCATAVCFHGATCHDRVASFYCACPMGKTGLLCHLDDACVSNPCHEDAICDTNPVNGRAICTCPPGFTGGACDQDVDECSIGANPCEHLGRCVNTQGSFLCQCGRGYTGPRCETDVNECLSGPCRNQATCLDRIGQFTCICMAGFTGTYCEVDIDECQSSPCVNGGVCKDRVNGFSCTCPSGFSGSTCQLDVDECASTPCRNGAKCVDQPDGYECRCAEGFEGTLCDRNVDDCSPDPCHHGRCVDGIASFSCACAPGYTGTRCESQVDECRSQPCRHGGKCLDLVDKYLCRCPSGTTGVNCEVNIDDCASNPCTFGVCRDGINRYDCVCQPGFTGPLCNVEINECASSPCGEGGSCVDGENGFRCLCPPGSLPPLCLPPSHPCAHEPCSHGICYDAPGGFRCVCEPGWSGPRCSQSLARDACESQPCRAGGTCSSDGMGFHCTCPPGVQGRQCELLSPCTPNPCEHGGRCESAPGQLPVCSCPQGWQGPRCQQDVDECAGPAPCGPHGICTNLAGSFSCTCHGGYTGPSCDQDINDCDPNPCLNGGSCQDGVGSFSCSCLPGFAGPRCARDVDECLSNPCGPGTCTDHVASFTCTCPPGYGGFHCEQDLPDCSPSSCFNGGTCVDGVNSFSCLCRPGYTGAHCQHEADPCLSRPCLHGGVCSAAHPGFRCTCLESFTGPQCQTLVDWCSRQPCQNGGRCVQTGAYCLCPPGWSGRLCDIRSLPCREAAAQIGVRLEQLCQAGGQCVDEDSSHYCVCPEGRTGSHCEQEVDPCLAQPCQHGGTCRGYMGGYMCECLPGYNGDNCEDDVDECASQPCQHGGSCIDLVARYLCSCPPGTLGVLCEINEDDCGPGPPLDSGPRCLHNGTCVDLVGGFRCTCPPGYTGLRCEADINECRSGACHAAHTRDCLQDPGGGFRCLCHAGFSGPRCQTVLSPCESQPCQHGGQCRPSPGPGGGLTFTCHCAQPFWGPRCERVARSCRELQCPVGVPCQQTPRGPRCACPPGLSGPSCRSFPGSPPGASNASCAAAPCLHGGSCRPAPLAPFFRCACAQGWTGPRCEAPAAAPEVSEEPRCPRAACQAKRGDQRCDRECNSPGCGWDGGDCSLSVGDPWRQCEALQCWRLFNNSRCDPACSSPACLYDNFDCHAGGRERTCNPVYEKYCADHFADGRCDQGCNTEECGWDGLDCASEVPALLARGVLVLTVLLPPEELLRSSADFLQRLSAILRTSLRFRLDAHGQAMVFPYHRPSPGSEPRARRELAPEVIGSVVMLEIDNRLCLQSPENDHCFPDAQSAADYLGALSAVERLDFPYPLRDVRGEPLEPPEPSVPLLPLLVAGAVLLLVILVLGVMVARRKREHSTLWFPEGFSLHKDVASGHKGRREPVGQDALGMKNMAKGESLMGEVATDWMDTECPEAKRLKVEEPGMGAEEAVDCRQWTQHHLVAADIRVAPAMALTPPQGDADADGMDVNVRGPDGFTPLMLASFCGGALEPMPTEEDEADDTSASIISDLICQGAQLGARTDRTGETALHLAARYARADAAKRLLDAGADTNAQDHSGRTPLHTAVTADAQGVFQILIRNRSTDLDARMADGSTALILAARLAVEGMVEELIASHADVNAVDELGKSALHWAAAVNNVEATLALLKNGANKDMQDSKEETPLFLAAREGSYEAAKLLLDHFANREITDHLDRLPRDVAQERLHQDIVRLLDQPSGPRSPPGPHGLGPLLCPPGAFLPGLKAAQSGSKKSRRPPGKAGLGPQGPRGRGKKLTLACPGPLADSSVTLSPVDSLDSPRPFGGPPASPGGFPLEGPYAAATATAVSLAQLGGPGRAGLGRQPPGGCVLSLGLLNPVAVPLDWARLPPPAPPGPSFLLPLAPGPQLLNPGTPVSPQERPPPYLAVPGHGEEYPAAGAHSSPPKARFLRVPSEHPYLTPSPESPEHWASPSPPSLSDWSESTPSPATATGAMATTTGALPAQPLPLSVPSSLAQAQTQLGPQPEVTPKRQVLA
Sequence of Neurogenic locus notch homolog protein 2 (Homo sapiens) (Q04721 whole entry, looked up, canonical isoform): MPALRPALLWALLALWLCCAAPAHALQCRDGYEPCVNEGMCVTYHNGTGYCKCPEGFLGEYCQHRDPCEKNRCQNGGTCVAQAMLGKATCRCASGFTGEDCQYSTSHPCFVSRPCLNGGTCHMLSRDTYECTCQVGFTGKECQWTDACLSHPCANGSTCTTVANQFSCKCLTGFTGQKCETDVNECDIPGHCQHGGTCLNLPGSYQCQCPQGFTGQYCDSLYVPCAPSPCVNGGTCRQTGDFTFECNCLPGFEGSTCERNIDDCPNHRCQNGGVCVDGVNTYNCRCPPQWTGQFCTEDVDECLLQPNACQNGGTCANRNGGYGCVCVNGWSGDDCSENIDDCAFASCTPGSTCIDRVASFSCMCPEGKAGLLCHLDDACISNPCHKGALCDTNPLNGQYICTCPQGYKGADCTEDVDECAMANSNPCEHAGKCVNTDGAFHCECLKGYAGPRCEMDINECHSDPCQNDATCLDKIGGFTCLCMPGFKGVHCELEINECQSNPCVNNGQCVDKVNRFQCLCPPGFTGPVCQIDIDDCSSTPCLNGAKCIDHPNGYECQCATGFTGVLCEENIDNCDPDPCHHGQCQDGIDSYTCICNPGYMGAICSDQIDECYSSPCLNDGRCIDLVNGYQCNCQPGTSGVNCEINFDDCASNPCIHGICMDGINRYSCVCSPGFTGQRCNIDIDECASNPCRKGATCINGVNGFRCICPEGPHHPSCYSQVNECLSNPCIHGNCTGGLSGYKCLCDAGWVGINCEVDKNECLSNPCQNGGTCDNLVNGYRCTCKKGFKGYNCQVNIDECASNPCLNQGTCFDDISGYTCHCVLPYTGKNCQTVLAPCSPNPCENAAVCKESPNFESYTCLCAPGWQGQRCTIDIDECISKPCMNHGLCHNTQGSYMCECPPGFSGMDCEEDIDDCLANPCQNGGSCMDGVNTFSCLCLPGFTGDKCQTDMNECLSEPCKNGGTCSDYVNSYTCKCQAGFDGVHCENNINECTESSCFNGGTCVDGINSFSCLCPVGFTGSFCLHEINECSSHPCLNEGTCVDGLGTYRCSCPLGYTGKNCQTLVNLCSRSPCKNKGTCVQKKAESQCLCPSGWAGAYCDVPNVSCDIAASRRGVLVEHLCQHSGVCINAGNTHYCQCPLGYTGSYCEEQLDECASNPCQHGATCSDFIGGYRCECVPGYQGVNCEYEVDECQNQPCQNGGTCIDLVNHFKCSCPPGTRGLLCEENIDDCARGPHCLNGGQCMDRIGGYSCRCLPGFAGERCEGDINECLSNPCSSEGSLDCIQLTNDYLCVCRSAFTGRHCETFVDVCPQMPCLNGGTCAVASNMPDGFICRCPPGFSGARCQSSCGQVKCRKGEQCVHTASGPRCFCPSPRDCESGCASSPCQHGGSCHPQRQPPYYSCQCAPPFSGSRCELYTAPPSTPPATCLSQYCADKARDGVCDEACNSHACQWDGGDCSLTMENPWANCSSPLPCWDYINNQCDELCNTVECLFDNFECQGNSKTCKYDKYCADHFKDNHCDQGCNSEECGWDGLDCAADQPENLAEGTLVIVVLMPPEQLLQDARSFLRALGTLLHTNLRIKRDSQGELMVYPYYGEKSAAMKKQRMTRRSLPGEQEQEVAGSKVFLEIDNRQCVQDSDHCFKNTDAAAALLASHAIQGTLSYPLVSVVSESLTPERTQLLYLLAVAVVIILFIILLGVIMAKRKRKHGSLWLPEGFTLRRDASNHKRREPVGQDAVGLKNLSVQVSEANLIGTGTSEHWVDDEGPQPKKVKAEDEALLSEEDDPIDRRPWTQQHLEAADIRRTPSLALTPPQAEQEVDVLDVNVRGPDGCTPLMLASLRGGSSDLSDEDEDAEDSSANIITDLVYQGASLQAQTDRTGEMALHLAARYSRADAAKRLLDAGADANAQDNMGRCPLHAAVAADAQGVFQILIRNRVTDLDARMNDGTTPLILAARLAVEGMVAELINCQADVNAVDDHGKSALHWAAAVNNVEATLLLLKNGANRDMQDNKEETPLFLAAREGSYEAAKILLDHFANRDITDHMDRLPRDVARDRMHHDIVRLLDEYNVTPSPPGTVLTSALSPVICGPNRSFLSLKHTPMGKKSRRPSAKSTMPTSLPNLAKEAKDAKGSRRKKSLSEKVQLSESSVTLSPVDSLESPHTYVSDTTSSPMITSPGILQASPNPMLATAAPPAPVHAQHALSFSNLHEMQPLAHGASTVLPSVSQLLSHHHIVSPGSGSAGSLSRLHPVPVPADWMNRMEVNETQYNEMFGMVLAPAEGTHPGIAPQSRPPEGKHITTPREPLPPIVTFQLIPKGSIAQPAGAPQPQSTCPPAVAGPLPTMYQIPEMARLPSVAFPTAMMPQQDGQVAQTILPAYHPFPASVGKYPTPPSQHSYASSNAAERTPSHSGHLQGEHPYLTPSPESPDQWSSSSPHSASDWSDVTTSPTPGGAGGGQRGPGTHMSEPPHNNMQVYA

`Cc1ccc(S[C@]2(C(=O)O)CC(=O)N(Cc3cc(C(F)(F)F)cc(C(F)(F)F)c3)[C@@H]2c2ccc(CO)cc2I)cc1`: the composite z-score in test [1] is 0.793; in [2], 0.0039; in test [3], -0.103; in test [4], 0.002; in test [5], -1.18; in test [6] it was 1.28. The composite z-score is 0.603 in test [7]; -0.292 in test [9]; 0.0373 in test [10]; 1.33 in test [11]; 1.59 in test [15]; 0.107 in test [17]. In addition, the composite z-score was -1.49 in [18], -0.913 in [19] and -0.264 in test [20]. Also, the z-score is 0.419 (inactive) in [8]; -0.455 (inactive) in test [12]; -2.26 (inactive) in test [13]; 2.31 (inactive) in [14]; 0.663 (inactive) in test [16].

`CC(C)[C@H]1NC(=O)[C@@]23C(=O)N[C@@H](Cc4ccccc4)C2[C@H](C)[C@@]2(C)O[C@H]2C3/C=C/C/C=C\CNC(=O)[C@H](C)NC1=O` (stereo not given in full): the composite z-score in test [1] is 0.11; in [2] it was -0.663; in test [3] it was -0.164; in test [4], 0.51; in test [5], -1.59; in test [6], -0.967. The composite z-score in [7] was 0.754; in test [9], -0.367; in test [10] it was -0.399; in [11], -1.24; in [15], -0.62; in test [17], -0.287. The composite z-score in test [18] was -0.632; in test [19], -0.517; in test [20], -0.255. For the same molecule, the z-score in test [8] is 0.194 (inactive); in test [12], 0.782 (inactive); in [13] it was 0.469 (inactive); in test [14], 0.41 (inactive); in [16], -0.823 (inactive).

On to `O=C(NCc1ccccc1)c1ccc(Br)cc1[N+](=O)[O-]`, for which the composite z-score is -0.375 in [1]; 0.13 in test [2]; -0.138 in [3]; 0.438 in [4]; 0.596 in test [5]; 0.661 in test [6]. Also, the composite z-score in [7] is 0.341; in test [9], 0.514; in [10] it was -0.114; in test [11] it was 0.54; in test [15], 0.715; in test [17], 0.109. The composite z-score is 0.0399 in test [18], 0.338 in test [19] and -0.0353 in [20]. In addition, the z-score in test [8] was -0.567 (inactive); in [12], -1.19 (inactive); in [13], -1.08 (inactive); in test [14] it was -0.778 (inactive); in test [16], 0.768 (inactive).

As for `O=C1C[C@@](C(=O)NC2CC2)(c2ccc([N+](=O)[O-])cc2)[C@@H](c2ccc(CO)cc2I)N1CC12CC3CC(CC(C3)C1)C2`, the composite z-score in test [1] was -0.514; in test [2], -0.407; in test [3], 0.01; in [4], 0.487; in [5], 1.05; in test [6], 0.346. In addition, the composite z-score in test [7] was 1.24; in test [9] it was 0.303; in test [10], -0.184; in test [11], 1.48; in test [15] it was 2.96; in test [17], -0.145. In addition, the composite z-score in test [18] is 1.32; in test [19], 1.07; in test [20], -0.198. Moreover, the z-score was -2.34 (inactive) in test [8]; 1.82 (inactive) in [12]; 1.19 (inactive) in test [13]; 5.3 (inactive) in [14]; -1.05 (inactive) in test [16].

Take `C[C@@H]1NC(=O)CC=C[C@@H](C)[C@@H]2C=C[C@H](O)[C@@H](COC(=O)[C@H](C)NC(=O)CC=C[C@@H](C)[C@@H]3C=C[C@H](O)[C@@H](COC1=O)O3)O2`: the composite z-score is -0.703 in [1]; 0.0339 in [2]; -0.0511 in test [3]; 0.216 in test [4]; 0.0211 in [5]; -0.428 in [6]. Moreover, the composite z-score in test [7] is -0.247; in test [9], 0.229; in test [10] it was -0.0994; in test [11] it was 0.0027; in test [15], -0.178; in [17], -0.221. Moreover, the composite z-score in [18] was 0.464; in [19], 0.108; in test [20], -0.0262. Further, the z-score in [8] is 0.587 (inactive); in test [12] it was -1.07 (inactive); in [13] it was -2.24 (inactive); in [14], -0.764 (inactive); in [16] it was 0.602 (inactive).
